Compound activity: PubChem, Broad Institute
T cruzi growth-1 – T. cruzi proliferation inhibition; T. cruzi beta-gal in NIH3T3, GalScreen luminescence, 90 h; inhibition, % at 8.34 µM; 77,000 tested, 5.9% active;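 active means mean inhibition above about 93%, with at least 55% of replicates each passing it, limit read from the data, passing the limit was not always enough; inconclusive means only one of those two conditions holds; inactive means neither condition holds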
Pf Dd2 growth – inhibitors of Plasmodium falciparum Dd2 growth; P. falciparum Dd2 growth, SYBR Green, 72 h; hits give low values; activity change, % at 10 µM; 94,000 tested, 2.3% active; AID 1159554; in the data active means activity change below about -80%; inconclusive means no clear call, values can overlap the other calls
C diff growth – blocks growth of Clostridium difficile | 86,000 tested, 0.25% active | Clostridium difficile clinical isolate growth, OD600, 24 h; hits give low values | growth activity, negative = inhibition, % at 16 µg/mL (by protocol) | AID 1259249;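 active means mean growth activity at or below -80% and every replicate also at or below -80%; inconclusive means mean at or below -80% but some replicate above -80%; inactive means mean growth activity above -80%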;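 further: 0% = DMSO wells and -100% = levofloxacin 16 µg/mL wells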
T cruzi growth-2 – inhibitors of T. cruzi proliferation; inhibition, % at 8.35 µM; 5,600 tested, 72% active; shares compounds with T cruzi growth-1; T. cruzi beta-gal in NIH3T3, GalScreen luminescence, 90 h;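 active means mean replicate inhibition above about 95% and at least 55% of replicates individually reaching it, limit read from the data; inconclusive means only one of the two criteria is met; inactive means neither criterion is met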
T cruzi growth-3 – Trypanosoma cruzi proliferation inhibition. 5,600 tested, 21% active. shares compounds with T cruzi growth-1. inhibition, % at 2.09 µM. AID 651740. T. cruzi beta-gal in NIH3T3, GalScreen luminescence, 90 h;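 active means mean inhibition above about 95%, with at least 55% of replicates also reaching it, limit read from the data; inconclusive means meets just one of the two conditions; inactive means meets neither condition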;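 further: plate controls were neutral control median for no effect and positive control median for full effect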
NIH3T3 tox – cytotoxicity in mouse NIH/3T3 fibroblasts; shares compounds with T cruzi growth-1; NIH/3T3 viability, CellTiter-Glo ATP luminescence, 90 h; cytotoxicity (signal decrease), % at 8.35 µM; 5,600 tested, 14% active; AID 651742;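 active means mean signal decrease across replicates above about 35% based on untreated-well scatter, with enough replicates individually passing, limit read from the data; inconclusive means no rule stated though some were filed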;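 further: 0% = median of neutral control wells and 100% = median of positive control wells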
NIH3T3 tox 2 – kills mouse NIH/3T3 fibroblasts. shares compounds with T cruzi growth-1. 5,600 tested, 56% active. NIH/3T3 viability, CellTiter-Glo ATP luminescence, 90 h. inhibition, % at 24.9 µM;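 active means mean loss of cell viability signal at or above a set limit, and enough replicates individually reaching it; inconclusive means meets only the mean limit or only the replicate share; inactive means meets neither condition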;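 further: 0% = median of neutral control wells and 100% = median of positive control wells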
Starred values were filed as active, the others as inactive; ? = inconclusive; · = no result given. Compounds with a hit are over-represented: about 6.7% of the library has one in this group of screens.

SMILES	T cruzi growth-1	Pf Dd2 growth	C diff growth	T cruzi growth-2	T cruzi growth-3	NIH3T3 tox	NIH3T3 tox 2
COc1ccc(C#Cc2ccc([C@H]3[C@@H](CO)N4CCCCN(C(=O)Nc5ccccc5F)C[C@H]34)cc2)cc1	84	-77	16	·	·	·	·
O=C(Nc1cc(F)ccc1F)N1CCCCN2[C@H](C1)[C@H](c1ccc(C3=CCCCC3)cc1)[C@@H]2CO	78	6	11	·	·	·	·
C[C@H]1CN([C@@H](C)CO)S(=O)(=O)c2ccc(C#Cc3ccncc3)cc2O[C@@H]1CN(C)C(=O)C1CC1	66	-31	·	·	·	·	·
C[C@@H]1CN([C@H](C)CO)C(=O)c2cc(NS(=O)(=O)c3ccc(Cl)cc3)ccc2O[C@@H](C)CCCCO[C@H]1CN(C)C(=O)Nc1ccccc1	?	-66	1	101*	28	-44	-23
CN1c2ccc(-c3cccc(C#N)c3)cc2[C@H]2[C@H](CCN2C(=O)Cc2ccccn2)[C@H]1CO	102*	-38	1	107*	61	6	16
C[C@@H]1CCCCO[C@H](CN(C)C(=O)Nc2cccc3ccccc23)[C@@H](C)CN([C@H](C)CO)C(=O)c2cc(NC(=O)Cc3ccccc3)ccc2O1	23	-39	6	·	·	·	·
O=C(C[C@@H]1C[C@@H]2c3cc(NS(=O)(=O)c4ccc(F)cc4)ccc3O[C@@H]2[C@H](CO)O1)NCc1ccccc1	-14	-7	·	·	·	·	·
C[C@@H]1CCCCO[C@@H](CN(C)Cc2ccc3c(c2)OCO3)[C@@H](C)CN([C@@H](C)CO)C(=O)c2cc(NC(=O)Nc3cccc4ccccc34)ccc2O1	?	-47	·	102*	106*	14	21
C[C@@H]1CN([C@H](C)CO)C(=O)Cc2cc(NS(=O)(=O)c3ccc(Cl)cc3)ccc2O[C@@H]1CN(C)Cc1ccncc1	62	9	-3	·	·	·	·
COc1ccc(S(=O)(=O)Nc2cccc3c2O[C@@H](CN(C)Cc2ccc(C(=O)O)cc2)[C@H](C)CN([C@@H](C)CO)C3=O)cc1	105*	-6	-3	2	11	-10	-8
C[C@H](CO)N1C[C@H](C)[C@@H](CN(C)C(=O)Nc2cccc3ccccc23)Oc2c(NC(=O)Nc3cccc4ccccc34)cccc2C1=O	33	-8	-2	·	·	·	·
CO[C@H]1CN(C)C(=O)c2ccc(NC(=O)c3cccc(F)c3)cc2OC[C@@H](C)N(CC2CC2)C[C@@H]1C	-36	-47	-3	·	·	·	·
COc1cccc(NC(=O)N(C)C[C@@H]2Oc3ncc(C#Cc4ccc(F)cc4)cc3C(=O)N([C@@H](C)CO)C[C@H]2C)c1	113*	-39	-9	112*	111*	31	14
C[C@@H]1CCCCO[C@@H](CN(C)S(=O)(=O)c2ccccc2)[C@H](C)CN([C@H](C)CO)C(=O)c2cc(NS(=O)(=O)c3ccc(Cl)cc3)ccc2O1	110*	-60	-4	101*	?	-9	11
CCC(=O)Nc1ccc2c(c1)OC[C@H](C)N(CC1CCOCC1)C[C@H](C)[C@H](OC)CN(C)C2=O	19	-4	·	·	·	·	·
O=C(C1CCCC1)N1CC(=O)N2[C@@H](CO)[C@H](c3ccc(-c4ccccc4F)cc3)[C@@H]2C1	·	12	2	·	·	·	·
COc1cccc(S(=O)(=O)Nc2ccc3c(c2)[C@H]2C[C@@H](CC(=O)NC4CCCCC4)O[C@H](CO)[C@H]2O3)c1	15	-18	43	·	·	·	·
CCC(=O)N1CC2(C1)[C@H](c1ccc(-c3cccc(OC)c3)cc1)[C@H](CO)N2C(C)=O	·	-5	-7	·	·	·	·
C[C@@H]1CN([C@H](C)CO)C(=O)c2cc(NS(C)(=O)=O)ccc2O[C@@H](C)CCCCO[C@@H]1CN(C)Cc1ccc(C(F)(F)F)cc1	67	-52	5	·	·	·	·
Cc1ccc(S(=O)(=O)N(C)C[C@H]2Oc3ccc(NS(=O)(=O)c4cn(C)cn4)cc3C(=O)N([C@@H](C)CO)C[C@H]2C)cc1	-1	31	·	·	·	·	·
C[C@H](CO)N1C[C@H](C)[C@@H](CN(C)Cc2ccncc2)Oc2cc(-c3ccccc3F)ccc2S1(=O)=O	114*	-17	9	96*	100*	59*	98*
COc1ccc(S(=O)(=O)Nc2ccc3c(c2)C(=O)N([C@H](C)CO)C[C@@H](C)[C@H](CN(C)S(=O)(=O)c2ccc(F)cc2)OCCCC[C@H](C)O3)cc1	71	-49	1	·	·	·	·
C[C@@H]1CN([C@H](C)CO)S(=O)(=O)c2ccc(C3=CCCCC3)cc2O[C@@H]1CN(C)C(=O)C1CCCCC1	127*	-47	-11	96*	92	30	102*
CCS(=O)(=O)Nc1ccc2c(c1)C(=O)N(C)C[C@@H](OC)[C@@H](C)CN(Cc1ccccn1)[C@@H](C)CO2	·	30	0	·	·	·	·
C[C@@H]1CN([C@H](C)CO)C(=O)c2cc(C#Cc3cccc(F)c3)cnc2O[C@H]1CN(C)C(=O)c1ccccc1F	104*	-85*	-6	106*	44	43*	?
SMILES	T cruzi growth-1	Pf Dd2 growth	C diff growth	T cruzi growth-2	T cruzi growth-3	NIH3T3 tox	NIH3T3 tox 2
COc1cccc(-c2ccc3c(c2)O[C@H](CN(C)Cc2cccnc2)[C@@H](C)CN([C@H](C)CO)S3(=O)=O)c1	113*	-49	3	98*	108*	64*	86*
C[C@H](CO)N1C[C@H](C)[C@@H](CN(C)C(=O)Nc2ccccc2)Oc2ncc(C#CC3CCCCC3)cc2C1=O	103*	-31	-15	106*	37	12	30*
C[C@H](CO)N1C[C@H](C)[C@H](CN(C)C(=O)Cc2ccccc2)OCCCC[C@H](C)Oc2ccc(NC(=O)CCC(F)(F)F)cc2C1=O	37	-19	-1	·	·	·	·
COCC#Cc1ccc2c(c1)O[C@@H](CN(C)Cc1ccncc1)[C@@H](C)CN([C@H](C)CO)S2(=O)=O	?	-2	2	105*	72	10	8
C[C@H]1CN([C@@H](C)CO)C(=O)c2cc(-c3cccc(F)c3)cnc2O[C@@H]1CN(C)C(=O)Nc1cc(F)ccc1F	55	-71	-15	·	·	·	·
CCCC#Cc1cnc2c(c1)C(=O)N([C@H](C)CO)C[C@@H](C)[C@H](CN(C)Cc1ccccc1F)O2	51	-48	-3	·	·	·	·
C[C@H]1CN([C@@H](C)CO)S(=O)(=O)c2ccc(-c3cccnc3)cc2O[C@@H]1CN(C)Cc1cccnc1	79	-5	9	·	·	·	·
CN1c2ccc(-c3ccccc3F)cc2[C@@H]2[C@@H](CCN2C(=O)c2cccc(F)c2)[C@@H]1CO	76	-48	11	·	·	·	·
CC(=O)N(C)C[C@@H]1Oc2cc(C#Cc3cccnc3)ccc2S(=O)(=O)N([C@@H](C)CO)C[C@@H]1C	39	9	-2	·	·	·	·
